From PubChem BioAssay AID720706 (Broad Institute, 2013) come the findings set out here.

Screen size: about 350,000 compounds; about 5,500 (1.6%) were called active.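 Rule for the calls: active = significant combined selectivity score with lowered wild-type GFP, culture density cut under 30%, mutant RFP and density less affected; inactive = any of these conditions unmet.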 Many of the other results were omitted from the sample, so actives are more common in it than they were.

A short description of the assay: GFP drop in mixed WT/humanized-ribosome E. coli culture – GFP/RFP fluorescence, OD600, single point, bacterial rRNA inhibitor project, primary screen (AID 720706). The following applies: E. coli WT GFP vs humanized-ribosome RFP mutants, 24 h; GFP signal change (wild-type ribosome): stronger effect = lower value, DMSO median 0, no signal -100; OD600 change: measured here: OD600 growth, DMSO median 0, no signal -100; RFP signal change: measured here: RFP humanized mutant strains, DMSO median 0, no signal -100, concentration not given here.
For `C=CCOc1ccc(/C=C2\SC(=S)N(CCC(=O)O)C2=O)cc1`, the GFP signal change (wild-type ribosome) was -32.4% (active), the OD600 change was -18.9% and the RFP signal change amounted to -4.79%.
Regarding `O=C(c1ccncc1)N1CC(=O)N2[C@H](C1)[C@@H](c1ccc(C#CCC3CCCC3)cc1)[C@@H]2CO`, the GFP signal change (wild-type ribosome) is -32.1% (inactive), the OD600 change was -56.8% and the RFP signal change was 7.12%.
Take `Cc1n[nH]c(=O)nc1N/N=C/c1cccs1`: the GFP signal change (wild-type ribosome) was 12.5% (inactive), the OD600 change was -10.6% and the RFP signal change was 3.52%.
Consider `COC(=O)c1ccc(COC(=O)CNC(=O)c2cccc(OC)c2)o1`, for which the GFP signal change (wild-type ribosome) is 3.46% (inactive), the OD600 change was 11.4% and the RFP signal change was -1.13%.
Take `CC1(C)CC(=O)C=C(c2ccc(Cl)c(C(F)(F)F)c2)C1`: the GFP signal change (wild-type ribosome) is 2% (inactive), the OD600 change was -0.255% and the RFP signal change was -10.1%.
`O=S(=O)(NCC[C@H]1CC[C@@H](NS(=O)(=O)c2ccccc2Cl)[C@@H](CO)O1)c1ccc(Cl)cc1`: the GFP signal change (wild-type ribosome) is -2.84% (inactive), the OD600 change was -5.01% and the RFP signal change worked out at 0.345%.
In the same order, the values of `O=C(O)c1[nH]c2ccccc2c1C(c1cccc(O)c1)c1c(C(=O)O)[nH]c2ccccc12` are -25.6% (active), -18.5% and 8.53%.
For `Cc1ccc(NS(=O)(=O)c2ccc(-c3coc(C)n3)cc2)c(C)c1`, the GFP signal change (wild-type ribosome) was -8.02% (inactive), the OD600 change is 1.15% and the RFP signal change is 7.38%.
In the case of `CCCSC1=C(C#N)C(c2ccccc2C)C(C(=O)OC)C(=O)N1` (stereo unspecified), the GFP signal change (wild-type ribosome) is -10.9% (inactive), the OD600 change is -3.33% and the RFP signal change is -1.26%.
For `O=C(c1cnccn1)N1CC(=O)N2[C@H](C1)[C@@H](c1ccc(C3=CCCCC3)cc1)[C@@H]2CO`, in that order: 3.19% (inactive), -21.9% and 1.94%.
In the same order, the values of `CCOc1ccc(NC(=O)CC2C(=O)N(c3ccccc3)C(=O)N2CCOC)cc1` (stereo unspecified) are -0.19% (inactive), 4.93% and -3.42%.
For `COc1ccc(NC(=O)N(C)C[C@H]2Oc3ccc(NC(=O)Nc4ccc5c(c4)OCO5)cc3C(=O)N([C@H](C)CO)C[C@H]2C)cc1`, in that order: 0.515% (inactive), 4.81% and 0.195%.
Turning to `COc1ccc(C2=NN(C(=O)c3cccnc3)C(c3ccccc3)C2)cc1` (stereo unspecified), the GFP signal change (wild-type ribosome) is -23.4% (active), the OD600 change is 3.3% and the RFP signal change was 3.54%.
For `O=C(OCC(=O)c1cccs1)c1ccc([N+](=O)[O-])o1`, in that order: 9.6% (inactive), 5.51% and 1.76%.
For `Cn1cnc(CCNC(=O)C[C@@H]2CC[C@H]3[C@@H](COC[C@@H](O)CN3C(=O)Nc3ccc(Cl)cc3)O2)c1`, in that order: -23.1% (inactive), -23.2% and -3.05%.
For `COc1ccc(/C=N/N(C)C2=NS(=O)(=O)c3ccccc32)cc1OC`, in that order: 14.8% (inactive), 9.54% and -0.4%.
Take `C[C@@H]1CN([C@H](C)CO)S(=O)(=O)c2ccc(C#CC3CC3)cc2O[C@H]1CN(C)C(=O)C1CCCCC1`: the GFP signal change (wild-type ribosome) was -17.1% (inactive), the OD600 change came to -48% and the RFP signal change worked out at 15.7%.
In the same order, the values of `C=C(C)COc1ccc(-c2ncncc2-c2ccc(OC)cc2)c(O)c1` are -11.6% (inactive), -10.7% and -1.31%.
With `Cc1ccc(S(=O)(=O)N2CC(=O)Nc3ccccc32)cc1C`, the GFP signal change (wild-type ribosome) was -32.4% (active), the OD600 change was -6.68% and the RFP signal change stood at 4.37%.
For `O=C(CC1CC1)N1[C@@H](CO)[C@@H](c2ccccc2)C12CN(S(=O)(=O)c1ccccc1)C2`, in that order: -0.794% (inactive), 0.08% and 4.17%.
In the same order, the values of `CCOc1cc(/C=C2\SC(N3CCCCC3)=NC2=O)ccc1O` are -19.3% (inactive), -20.3% and 8.23%.
Turning to `CCCc1cc(=O)oc2cc(OCC(=O)Nc3ccc(CN4CCOCC4)cc3)c(Cl)cc12`, the GFP signal change (wild-type ribosome) is 0.107% (inactive), the OD600 change was 0.304% and the RFP signal change was -1.17%.
In the same order, the values of `Cc1ccc(C(=O)N2CCCc3ccccc32)c(Cl)c1` are -20.5% (inactive), -35.7% and -12.1%.
In the same order, the values of `CC(=O)N(C)C[C@@H]1Oc2ccc(N)cc2CC(=O)N(C)C[C@H]1C` are 1.8% (inactive), 0.888% and -1%.
For `Cc1ccc(NNC(=O)c2c(F)cccc2Cl)cc1Cl`, in that order: -32.7% (active), -2.5% and -1.17%.
With `O=C(Nc1ccccc1F)N1CC(=O)N2[C@H](C1)[C@H](c1ccc(C#Cc3ccc(F)cc3)cc1)[C@@H]2CO`, the GFP signal change (wild-type ribosome) is -2.23% (inactive), the OD600 change is -44.6% and the RFP signal change amounted to 20.2%.
In the same order, the values of `C=CCNC(=S)N1CCc2[nH]c3ccccc3c2C1` are 1.71% (inactive), -2.66% and 1.19%.
In the same order, the values of `CO[C@@H]1CN(C)C(=O)c2cc(NC(=O)Nc3ccc4c(c3)OCO4)ccc2OC[C@@H](C)NC[C@@H]1C` are 4.25% (inactive), 10.8% and -0.511%.
For `Cc1c(CCC(=O)O)c(=O)oc2cc3occ(-c4ccccc4)c3cc12`, in that order: -41.8% (active), -27.4% and -8.24%.
Consider `CC(=O)N1N=C(c2ccccc2)OC1c1cccnc1` (stereo unspecified), for which the GFP signal change (wild-type ribosome) is 9.41% (inactive), the OD600 change was -5.18% and the RFP signal change came out at -3.3%.
Regarding `CC(C)n1c(=S)[nH]c2cc(C(F)(F)F)ccc21`, the GFP signal change (wild-type ribosome) was -0.904% (inactive), the OD600 change was found to be -3.6% and the RFP signal change was -3.06%.
As to `O=C(Nc1nnc(Cc2ccccc2)s1)c1cnccn1`, the GFP signal change (wild-type ribosome) is 13.9% (inactive), the OD600 change came to 13.3% and the RFP signal change was 1.31%.
